# Source: PubChem (several laboratories)
# ADAM17 inh – inhibits human ADAM17 | P78536 | recombinant ADAM17, EDANS/DABCYL FRET peptide cleavage | inhibition, % at 6.95 µM | actives 0.83% (n = 370,000);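 active means inhibition above the mean of compounds lying between control limits plus 3 SD, set per campaign, cut at about 8.5% in these data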;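 further: 0% = DMSO-only wells as the low control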
# KLK7 zymogen act – activates the human kallikrein-7 zymogen; P49862; activation, % at 7 µM; AID 652039; purified proKLK7, EDANS-DABCYL substrate fluorescence; 100% is mature enzyme control, 0% vehicle; actives 0.9% (n = 370,000);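 active means activation above the mean of all tested compounds plus 3 SD, computed per campaign excluding outliers beyond control limits, cut at about 13% in these data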
# Target sequence (P49862 whole entry, looked up): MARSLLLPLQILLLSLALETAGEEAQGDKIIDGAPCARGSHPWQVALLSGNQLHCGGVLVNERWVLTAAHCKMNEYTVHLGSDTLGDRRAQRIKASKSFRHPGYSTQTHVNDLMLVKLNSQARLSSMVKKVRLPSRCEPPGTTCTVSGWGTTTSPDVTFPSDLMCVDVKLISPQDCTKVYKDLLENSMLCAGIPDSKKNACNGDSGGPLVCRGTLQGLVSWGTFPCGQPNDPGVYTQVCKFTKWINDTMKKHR
# rRNA inh HTS – inhibitors of bacterial rRNA selective over humanized ribosomes; E. coli WT GFP vs humanized-ribosome RFP mutants, fluorescence, 24 h; stronger effect = lower value; DMSO median 0, no signal -100; GFP signal change (wild-type ribosome), % (test concentration not listed); actives 1.6% (n = 350,000);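 active means significant combined selectivity score with lowered wild-type GFP, culture density cut under 30%, mutant RFP and density less affected; inactive means any of these conditions unmet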
# FGF22 binding – binders of recombinant human FGF22 by thermal shift. Q9HCT0. SYPRO orange fluorescence; percent of sucrose octasulfate shift, DMSO zero. activity (Tm shift, normalised), % at 9.99 µM. actives 1.5% (n = 340,000). AID 651658;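 active means mean Tm shift, scaled 0 neutral to 100 positive control, at about 1.3% or above, every replicate too, limit read from the data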
# Target sequence (Q9HCT0 whole entry, looked up): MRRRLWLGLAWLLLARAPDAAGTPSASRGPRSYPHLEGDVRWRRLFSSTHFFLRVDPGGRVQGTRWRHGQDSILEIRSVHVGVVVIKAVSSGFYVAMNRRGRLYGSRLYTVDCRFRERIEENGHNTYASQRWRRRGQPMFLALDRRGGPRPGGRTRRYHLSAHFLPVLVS
# ADAM10 inh – ADAM10 inhibition, QFRET primary screen; inhibition, % at 7 µM; actives 0.62% (n = 370,000); recombinant ADAM10, EDANS/DABCYL FRET peptide cleavage, 3 h;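 active means inhibition above a per-campaign cutoff equal to the mean of compounds falling between control-based bounds plus 3 SD, cut at about 20% in these data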;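 further: 0% = DMSO wells while the 100% control is not disclosed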
# The depositor's hits bear a star; i = inactive; · = no result given; ! = not active in a repeat. Hits are enriched below; roughly 3.8% of the tested compounds scored in any of these assays.
SMILES,ADAM17 inh,KLK7 zymogen act,rRNA inh HTS,FGF22 binding,ADAM10 inh
Cc1ccc(S(=O)(=O)N2CCC(C)CC2)c([N+](=O)[O-])c1,2,0,-25*,43,-4
CCCCN1C(=O)C(O)(CC(=O)c2c(C)n[nH]c2C)c2cc(Br)ccc21 (stereo unspecified),-1,0,-21*,·,-16
COc1cc(OC)c(S(=O)(=O)NC(C)C)cc1S(=O)(=O)NC(C)C,6,0,10,43*,16
O=C(N[C@H]1CC[C@H](CCNS(=O)(=O)c2ccc(Cl)cc2)O[C@@H]1CO)c1cccc(F)c1,-7,0,-25*!,0,-5
C[C@H]1CCCCO[C@@H](CN(C)C(=O)Cc2ccccc2)[C@@H](C)CN([C@@H](C)CO)C(=O)c2cc(NC(=O)c3ccncc3)ccc2O1,·,·,1,0,·
O=C1C=C(NCCc2cc(Br)c(O)c(Br)c2)C(=O)c2ncccc21,4,1,-27*,0,-2
Cc1c(NC(=O)CSc2ccc(Cl)cc2)c(=O)n(-c2ccccc2)n1C,1,0,3,44*,0
CCOc1ccc(C(CC(=O)O)NC(=O)c2sc3ccccc3c2Cl)cc1 (stereo unspecified),-3,0,-15,43,2
CC(Oc1ccccc1Cl)C(=O)N1CCCN(C)CC1 (stereo unspecified),0,0,12,0,4
CCOC(=O)c1ccc(NC(=O)Nc2ccc(F)cc2)cc1,-3,1,·,·,6
O=C(CCl)Nc1ccccc1C(=O)NCc1ccccc1,4,1,4,43*,-7
CC(=O)N1[C@@H]2CN(CC(F)(F)F)C[C@H]1C2c1ccccc1 (stereo partly specified),·,·,-1,·,·
C/C=C/c1ccc2c(c1)O[C@H](CN(C)C(=O)c1cccc(F)c1)[C@@H](C)CN([C@H](C)CO)S2(=O)=O,·,·,-1,0,·
Cc1ccccc1-n1ncc2c(SCC(=O)N3c4ccccc4CC3C)ncnc21 (stereo unspecified),3,1,-26*,0,13
Cc1ccc(C(=O)Nc2cccc(-c3cnc4ccccc4n3)c2)cc1,-6,0,·,·,0
CC(C)CC#Cc1ccc2c(c1)O[C@H](CN(C)C(=O)c1cccc(F)c1)[C@@H](C)CN([C@H](C)CO)S2(=O)=O,·,·,-4,-1,·
COCC(=O)N1CC2(CCN(Cc3ccc(Cl)cc3)CC2)c2c([nH]c3cc(OC)ccc23)[C@H]1CO,·,·,0,0,·
Cn1cnc(S(=O)(=O)N2C[C@@H](O)COC[C@H]3O[C@H](CC(=O)NCc4ccc(F)cc4)CC[C@@H]32)c1,·,·,7,0,·
Cc1ccc(S(=O)(=O)N[C@H]2CC[C@H](CCNC(=O)C3CCC3)O[C@@H]2CO)cc1,·,·,0,0,·
Cc1ccc(S(=O)(=O)N2CCOCC2)cc1NC(=O)COC(=O)c1cccnc1Cl,2,1,4,0,2
Cc1nc(NC(=S)Nc2ccccc2)sc1C,-1,0,-27*,43*,0
Cc1ccc(-c2csc(Nc3ccc(S(N)(=O)=O)cc3)n2)o1,-2,0,20,43*,-1
C[C@@H]1CN([C@@H](C)CO)C(=O)c2cc(NC(=O)Nc3ccccc3)ccc2O[C@@H](C)CCCCO[C@@H]1CN(C)C(=O)Cc1ccccc1,·,·,-1,0,·
Cc1cccc(NC(=O)CCCSc2nc3ccccc3[nH]2)c1,3,0,-26,43*,0
Cc1cc(C)c(S(=O)(=O)NCCOc2ccccc2)c(C)c1-n1cnnn1,-5,0,-18*,0,-3
SMILES,ADAM17 inh,KLK7 zymogen act,rRNA inh HTS,FGF22 binding,ADAM10 inh
Clc1nc(NCCN2CCOCC2)nc(NCc2ccccc2)n1,-1,0,·,44*,-9
CCOc1cc(C(=O)OC(C)C(=O)Nc2ncc(Cl)cc2Cl)ccc1OCC(=O)N1CCOCC1 (stereo unspecified),0,-1,1,44*,3
COc1cccc(C(=O)NCC2(c3ccccc3)CCCC2)c1,1,0,-30,43*,-5
NC(=O)CCC(=O)N1CCCC(C(=O)c2ccc3c4c(cccc24)CC3)C1 (stereo unspecified),-132,3,-5,43*,-403
COc1ccc(-c2cn(CC[C@H]3CC[C@H](NC(=O)CCN4CCCCC4)[C@@H](CO)O3)nn2)cc1,·,·,1,0,·
CCN1/C(=C2/OC(=S)N(C)C2=O)Sc2ccccc21,-1,0,·,·,-5
CCCC(NC(=O)COc1cc2c(c3oc(=O)c(C)c(C)c13)CCC(C)(C)O2)C(=O)O (stereo unspecified),-282,-2,0,0,i
N#CC(CCc1ccc([N+](=O)[O-])cc1)(CCc1ccc([N+](=O)[O-])cc1)C(N)=O,-4,-2,-19*,0,-2
CC(C)[C@H](C)NC(=O)N(C)C[C@H]1OCc2ccccc2-c2c(n(C)c3ccccc23)C(=O)N([C@@H](C)CO)C[C@H]1C,·,·,3,0,·
NC(=O)c1ccc(NC(=O)COC(=O)CCC(=O)c2ccc(Cl)cc2)cc1,0,0,·,43*,2
COc1cc(OC)c(C(=O)OCC(=O)Nc2cc(C)on2)cc1OC,-1,0,8,43*,2
Cc1ccc(NC(=O)C2CCCN2C(=O)NC2CCCCC2)cc1C (stereo unspecified),1,1,19,0,10
CC(=O)c1c(C)nc2ccc(C)cc2c1-c1ccccc1,-2,0,-36*,0,5
COCC(=O)N1C[C@H](C)[C@@H](OC)CN(C)C(=O)c2ccc(NC(=O)NC(C)C)cc2OC[C@@H]1C,·,·,3,0,·
CCC(C(=O)OCC(=O)Nc1cc(OC)ccc1OC)c1ccccc1 (stereo unspecified),-1,1,8,0,-3
CCOC(=O)c1c(C)[nH]c(N=Nc2ccc(C)cc2)c1C,15*,0,·,·,10
O=c1oc2ccccc2c(NCc2ccc(Cl)cc2)c1[N+](=O)[O-],-2,0,-39*,0,-4
Cc1noc(C)c1S(=O)(=O)Nc1ccc2c(c1)C(=O)N([C@H](C)CO)C[C@@H](C)[C@H](CN(C)Cc1ccc(C(=O)O)cc1)OCCCC[C@@H](C)O2,·,·,2,1,·
COc1ccc(NC(=O)c2nc[nH]c2C(=O)N(C)CCO)cc1,-2,1,14,43*,0
C=COCCNC(=O)Nc1ccc(Cl)c(Cl)c1,0,1,-21*,0,5
CC(O)CNc1nc2sc3c(c2c(=O)n1CCc1ccccc1)CCCCC3 (stereo unspecified),7,0,-32,44*,16
CN(C)C(=O)C[C@H]1CC[C@H](NC(=O)C2CCOCC2)[C@@H](CO)O1,·,·,0,0,·
N#CCCCCn1ccc(NC(=O)c2ccc(Cl)cc2O)n1,-71,0,-30*,1,-156
COc1ccc(-c2csc(Nc3ccc(S(=O)(=O)Nc4cc(OC)nc(OC)n4)cc3)n2)cc1,-5,1,·,·,-15
